This is an account of results in article PMC4081100, “A DNA-binding-site landscape and regulatory network analysis for NAC transcription factors in Arabidopsis thaliana”.

Holding throughout (test): universal protein binding microarray (PBM); transcription factors of Arabidopsis thaliana; high values mean tight binding
What all share (conditions): protein: recombinant; tags: GST; chain copies: 2; dsDNA, one strand shown

Experiment [1] has as its target T1, GST-ANAC092(1-176) (Arabidopsis thaliana, UniProt Q9FKA0 1-176).
T1 sequence: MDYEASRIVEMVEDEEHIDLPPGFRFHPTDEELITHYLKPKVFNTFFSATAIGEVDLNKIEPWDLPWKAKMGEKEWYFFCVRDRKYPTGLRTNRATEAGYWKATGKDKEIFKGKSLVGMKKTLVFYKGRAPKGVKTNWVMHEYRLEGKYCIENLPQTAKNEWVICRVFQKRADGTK
In outline: (§1)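 GST-tagged NAC-domain, full-length or DNA-binding-domain proteins were induced in cells, with zinc acetate added for zinc-finger proteins. They were purified on glutathione–Sepharose 4B and quantified by A280 or anti-GST western blot. Each was applied at 200 to 500 nM final, in duplicate, to custom all-10-mer Agilent 4 × 180K arrays made double-stranded by primer extension, with gapped and ungapped 8-mers scored. Binding is the normalised enrichment score (E-score).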

Experiment [2] deals with GST-NTL6(1-168) (Arabidopsis thaliana, UniProt Q9SCK6 1-168). In outline: as §1
Experiment [3] deals with T2, GST-ANAC019 NAC domain (Arabidopsis thaliana, UniProt Q9C932 14-162).
T2 sequence: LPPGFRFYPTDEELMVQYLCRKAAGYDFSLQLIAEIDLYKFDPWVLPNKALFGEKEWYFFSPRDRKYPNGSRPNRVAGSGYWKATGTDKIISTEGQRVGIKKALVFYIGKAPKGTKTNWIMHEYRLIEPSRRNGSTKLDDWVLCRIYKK
In outline:
as §1

Experiment [4] addresses T3, GST-ANAC055(1-171) (Arabidopsis thaliana, UniProt Q9LDY8 1-171).
T3 sequence: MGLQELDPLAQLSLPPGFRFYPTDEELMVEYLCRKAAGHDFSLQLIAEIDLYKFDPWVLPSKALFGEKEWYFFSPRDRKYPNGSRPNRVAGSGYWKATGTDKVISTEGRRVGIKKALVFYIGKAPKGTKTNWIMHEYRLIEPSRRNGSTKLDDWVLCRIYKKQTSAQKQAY
In outline: as §1

In experiment [5] the target is T4, GST-ATAF1 NAC domain (Arabidopsis thaliana, UniProt Q39013 7-158).
T4 sequence: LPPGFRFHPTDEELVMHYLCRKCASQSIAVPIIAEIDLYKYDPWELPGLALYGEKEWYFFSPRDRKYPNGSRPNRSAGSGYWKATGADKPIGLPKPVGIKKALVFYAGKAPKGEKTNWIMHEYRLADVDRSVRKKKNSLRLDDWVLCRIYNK
In outline:
as §1

In experiment [6] the target is T5, GST-ANAC092(1-285) full length (Arabidopsis thaliana, UniProt Q9FKA0 1-285).
T5 sequence: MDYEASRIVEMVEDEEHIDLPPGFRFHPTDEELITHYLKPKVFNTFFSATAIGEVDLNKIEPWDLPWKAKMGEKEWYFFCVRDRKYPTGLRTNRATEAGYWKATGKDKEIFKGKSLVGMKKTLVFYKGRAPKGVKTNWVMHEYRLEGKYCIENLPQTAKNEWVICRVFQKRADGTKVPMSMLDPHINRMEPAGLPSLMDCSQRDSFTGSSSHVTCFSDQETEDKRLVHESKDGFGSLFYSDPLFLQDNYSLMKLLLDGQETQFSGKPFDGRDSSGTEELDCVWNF
In outline: as §1

The target of experiment [7] is T6, GST-NAP(1-166) (Arabidopsis thaliana, UniProt O49255 1-166).
T6 sequence: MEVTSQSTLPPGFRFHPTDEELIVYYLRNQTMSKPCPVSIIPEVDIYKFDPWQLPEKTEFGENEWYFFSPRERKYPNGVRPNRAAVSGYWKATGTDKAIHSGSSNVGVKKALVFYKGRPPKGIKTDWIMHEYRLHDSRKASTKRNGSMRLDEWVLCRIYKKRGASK
In outline:
as §1

The target in experiment [8] is T7, GST-NST2(1-184) (Arabidopsis thaliana, UniProt Q9M274 1-184).
T7 sequence: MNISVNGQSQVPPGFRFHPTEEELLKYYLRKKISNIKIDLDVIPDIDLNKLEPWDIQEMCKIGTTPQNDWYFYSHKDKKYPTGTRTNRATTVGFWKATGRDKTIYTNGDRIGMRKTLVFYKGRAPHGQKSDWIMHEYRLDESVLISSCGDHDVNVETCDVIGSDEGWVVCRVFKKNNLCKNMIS
In outline: as §1

Experiment [9] has as its target T8, GST-NTL8 NAC domain (Arabidopsis thaliana, UniProt Q9XIN7 14-156).
T8 sequence: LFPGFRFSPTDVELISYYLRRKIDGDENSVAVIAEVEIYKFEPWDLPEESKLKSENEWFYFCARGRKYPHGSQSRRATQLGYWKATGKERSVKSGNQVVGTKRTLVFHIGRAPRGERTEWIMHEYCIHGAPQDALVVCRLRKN
In outline:
as §1

For experiment [10], the target named is T9, GST-SND1(1-203) (Arabidopsis thaliana, UniProt Q9LPI7 1-203).
T9 sequence: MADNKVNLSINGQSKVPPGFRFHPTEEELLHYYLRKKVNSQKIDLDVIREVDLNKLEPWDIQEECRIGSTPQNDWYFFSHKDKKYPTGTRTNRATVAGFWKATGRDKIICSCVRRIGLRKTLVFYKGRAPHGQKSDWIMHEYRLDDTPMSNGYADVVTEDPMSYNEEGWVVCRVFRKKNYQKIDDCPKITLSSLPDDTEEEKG
In outline:
as §1

In experiment [11] the target is T10, GST-VND3 NAC domain (Arabidopsis thaliana, UniProt Q9FH59 12-162).
T10 sequence: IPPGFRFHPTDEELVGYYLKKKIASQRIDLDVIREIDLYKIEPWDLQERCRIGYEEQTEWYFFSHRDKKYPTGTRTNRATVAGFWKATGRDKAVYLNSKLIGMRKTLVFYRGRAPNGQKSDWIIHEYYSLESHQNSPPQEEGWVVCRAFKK
In outline:
as §1

In experiment [12] the target is T11, GST-VND7 NAC domain (Arabidopsis thaliana, UniProt Q9C8W9 9-158).
T11 sequence: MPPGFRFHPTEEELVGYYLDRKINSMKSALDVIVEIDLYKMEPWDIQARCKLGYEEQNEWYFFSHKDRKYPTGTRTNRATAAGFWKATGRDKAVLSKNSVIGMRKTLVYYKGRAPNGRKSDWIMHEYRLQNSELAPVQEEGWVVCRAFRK
In outline: as §1

Sequence of GST-NTL6(1-168) (Q9SCK6 1-168): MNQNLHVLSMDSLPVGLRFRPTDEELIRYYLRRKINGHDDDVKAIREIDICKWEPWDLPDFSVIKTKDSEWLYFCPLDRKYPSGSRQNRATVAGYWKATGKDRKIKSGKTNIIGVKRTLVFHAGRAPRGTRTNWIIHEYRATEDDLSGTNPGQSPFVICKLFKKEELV

With ACGAGAAA, the binding signal in [1] is 0.249 E-score; in experiment [2], 0.265 E-score; in experiment [3] it was 0.324 E-score; in [4] it was 0.419 E-score; in [5], 0.184 E-score; in [6], 0.141 E-score. The binding signal in experiment [7] turned out to be 0.206 E-score; in experiment [8], 0.188 E-score; in experiment [9], 0.124 E-score; in experiment [10] it was 0.151 E-score; in experiment [11], 0.276 E-score; in experiment [12] it was 0.302 E-score.
TACGTTAA: the binding signal is 0.43 E-score in experiment [1]; 0.14 E-score in experiment [2]; 0.0653 E-score in [3]; 0.154 E-score in experiment [4]; 0.243 E-score in [5]; 0.432 E-score in experiment [6]. The binding signal was found to be 0.12 E-score in [7]; 0.321 E-score in experiment [8]; 0.462 E-score in [10]; 0.249 E-score in experiment [11]; 0.173 E-score in [12].
For CACGTAAA, the binding signal in experiment [1] was found to be 0.425 E-score; in experiment [2] it was 0.0987 E-score; in experiment [3], 0.43 E-score; in experiment [4], 0.414 E-score; in experiment [5], 0.332 E-score; in [6], 0.431 E-score. Moreover, the binding signal in experiment [7] came out at 0.35 E-score; in experiment [8] it was 0.293 E-score; in experiment [10], 0.289 E-score; in [11], 0.414 E-score; in experiment [12] it was 0.346 E-score.
Take ATACGTAA: the binding signal was 0.462 E-score in [1]; 0.175 E-score in experiment [2]; 0.476 E-score in experiment [3]; 0.451 E-score in experiment [4]; 0.407 E-score in [5]; 0.45 E-score in experiment [6]. Besides, the binding signal in experiment [7] turned out to be 0.461 E-score; in [8] it was 0.331 E-score; in experiment [10], 0.393 E-score; in [11], 0.462 E-score; in experiment [12], 0.458 E-score.
With AACGTGTA, the binding signal was found to be 0.403 E-score in experiment [1]; 0.0638 E-score in experiment [2]; 0.165 E-score in experiment [3]; 0.2 E-score in experiment [4]; 0.266 E-score in experiment [5]; 0.432 E-score in experiment [6]. The binding signal was found to be 0.125 E-score in [7]; 0.265 E-score in experiment [8]; 0.295 E-score in experiment [10]; 0.275 E-score in experiment [11]; 0.0615 E-score in experiment [12].
Consider ACGCAAGT, for which the binding signal in experiment [1] was determined as 0.424 E-score; in experiment [2] it was 0.121 E-score; in experiment [3], 0.277 E-score; in experiment [4] it was 0.295 E-score; in experiment [5], 0.295 E-score; in experiment [6], 0.444 E-score. The binding signal in experiment [7] came out at 0.356 E-score; in experiment [8], 0.291 E-score; in [9], 0.0671 E-score; in [10], 0.406 E-score; in experiment [11], 0.375 E-score; in [12] it was 0.366 E-score.
As for ACGTAATC, the binding signal in [1] is 0.464 E-score; in experiment [2], 0.0901 E-score; in experiment [3], 0.453 E-score; in experiment [4], 0.411 E-score; in experiment [5], 0.38 E-score; in [6] it was 0.462 E-score. Further, the binding signal in experiment [7] amounted to 0.443 E-score; in [8], 0.356 E-score; in [10] it was 0.424 E-score; in [11], 0.427 E-score; in [12] it was 0.44 E-score.
For the sequence TTACGAAA, the binding signal in [1] was determined as 0.396 E-score; in experiment [2] it was 0.121 E-score; in experiment [3], 0.248 E-score; in experiment [4], 0.221 E-score; in experiment [5], 0.278 E-score; in [6], 0.409 E-score. Moreover, the binding signal in [7] stood at 0.087 E-score; in experiment [8] it was 0.227 E-score; in [9] it was 0.067 E-score; in experiment [10], 0.434 E-score; in experiment [11], 0.26 E-score; in experiment [12], 0.233 E-score.
Take AAGCAAAG: the binding signal in [1] is 0.302 E-score; in experiment [2] it was 0.342 E-score; in experiment [3] it was 0.176 E-score; in experiment [4], 0.125 E-score; in experiment [5] it was 0.0761 E-score; in [6], 0.369 E-score. Besides, the binding signal in experiment [7] was 0.11 E-score; in experiment [8] it was 0.278 E-score; in experiment [9] it was 0.222 E-score; in experiment [10] it was 0.403 E-score; in [11], 0.198 E-score; in experiment [12] it was 0.25 E-score.
Consider GGAGGTAA, for which the binding signal amounted to 0.079 E-score in experiment [1]; 0.202 E-score in experiment [2]; 0.0898 E-score in experiment [3]; 0.0701 E-score in experiment [4]; 0.137 E-score in experiment [5]; 0.122 E-score in [6]. In addition, the binding signal in experiment [7] is 0.146 E-score; in [8], 0.106 E-score; in experiment [9], 0.435 E-score; in experiment [10], 0.19 E-score; in [11], 0.139 E-score; in experiment [12], 0.0814 E-score.
In the case of GAAGGAAC, the binding signal in experiment [1] amounted to 0.189 E-score; in experiment [2], 0.445 E-score; in experiment [3], 0.172 E-score; in experiment [4], 0.172 E-score; in experiment [5] it was 0.0557 E-score; in experiment [6] it was 0.204 E-score. Besides, the binding signal was determined as 0.148 E-score in experiment [7]; 0.249 E-score in [8]; 0.45 E-score in experiment [9]; 0.337 E-score in [10]; 0.114 E-score in [11]; 0.181 E-score in experiment [12].
For the sequence CAAGTAAC, the binding signal came out at 0.352 E-score in [1]; 0.316 E-score in experiment [2]; 0.134 E-score in experiment [3]; 0.203 E-score in experiment [4]; 0.0948 E-score in experiment [5]; 0.408 E-score in [6]. Also, the binding signal in experiment [7] was found to be 0.0502 E-score; in experiment [8], 0.298 E-score; in experiment [9] it was 0.185 E-score; in [10], 0.301 E-score; in [11] it was 0.209 E-score; in experiment [12], 0.0947 E-score.
GAAACGTA: the binding signal in [1] came to 0.355 E-score; in experiment [2] it was 0.0734 E-score; in experiment [3], 0.241 E-score; in experiment [4], 0.219 E-score; in experiment [5], 0.224 E-score; in [6], 0.411 E-score. Besides, the binding signal in [7] was 0.223 E-score; in experiment [8] it was 0.212 E-score; in [9], 0.288 E-score; in experiment [10], 0.435 E-score; in experiment [11], 0.332 E-score; in [12], 0.268 E-score.
In the case of CACGAAAC, the binding signal in experiment [1] worked out at 0.425 E-score; in experiment [2], 0.112 E-score; in [3] it was 0.358 E-score; in experiment [4], 0.343 E-score; in [5], 0.261 E-score; in [6] it was 0.452 E-score. Also, the binding signal worked out at 0.208 E-score in [7]; 0.224 E-score in experiment [8]; 0.137 E-score in experiment [9]; 0.177 E-score in experiment [10]; 0.326 E-score in experiment [11]; 0.246 E-score in [12].
